Compound activity (PubChem BioAssay)
This is a sample that favours compounds with a hit; in the whole collection about 6.8% have one here.
T cruzi growth-1 = T. cruzi intracellular proliferation inhibitors, primary screen, cell-based, beta-gal Tulahuen parasites, NIH3T3 host, luminescence | actives 5.9% (n = 77,000) | T. cruzi beta-gal in NIH3T3, GalScreen luminescence, 90 h | inhibition, % at 8.34 µM;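 active means mean inhibition above about 93%, with at least 55% of replicates each passing it, limit read from the data, passing the limit was not always enough; inconclusive means only one of those two conditions holds; inactive means neither condition holds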
Pf Dd2 inh = P. falciparum Dd2 growth inhibitors, primary screen, SYBR Green fluorescence, single dose replicates; 72 h; active compounds read low; actives 2.3% (n = 94,000); AID 1159554, 2015; activity change, % at 10 µM; in the data active means activity change below about -80%; inconclusive means no clear call, values can overlap the other calls
C diff HTS = C. difficile growth inhibitors, primary screen, HTS | actives 0.25% (n = 86,000) | growth activity, negative = inhibition, % at 16 µg/mL (by protocol) | Clostridium difficile clinical isolate growth, OD600, 24 h; active compounds read low;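 active means mean growth activity at or below -80% and every replicate also at or below -80%; inconclusive means mean at or below -80% but some replicate above -80%; inactive means mean growth activity above -80%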;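 further: 0% = DMSO wells and -100% = levofloxacin 16 µg/mL wells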
T cruzi growth-2 = T. cruzi intracellular proliferation inhibitors, confirmation, cell-based, NIH3T3 host, beta-gal parasite, luminescence, cherry-pick; shares compounds with T cruzi growth-1; inhibition, % at 8.35 µM; actives 72% (n = 5,600); T. cruzi beta-gal in NIH3T3, GalScreen luminescence, 90 h;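 active means mean replicate inhibition above about 95% and at least 55% of replicates individually reaching it, limit read from the data; inconclusive means only one of the two criteria is met; inactive means neither criterion is met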
T cruzi growth-3 = inhibitors of intracellular T. cruzi replication, confirmation, NIH3T3 host cells, beta-gal parasites, cherry-pick, set 2; shares compounds with T cruzi growth-1; T. cruzi beta-gal in NIH3T3, GalScreen luminescence, 90 h; inhibition, % at 2.09 µM; actives 21% (n = 5,600); AID 651740, 2012;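 active means mean inhibition above about 95%, with at least 55% of replicates also reaching it, limit read from the data; inconclusive means meets just one of the two conditions; inactive means meets neither condition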;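 further: plate controls were neutral control median for no effect and positive control median for full effect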
NIH3T3 tox = cytotoxicity in mouse NIH/3T3 fibroblasts, confirmation, cytotoxicity control for T. cruzi proliferation inhibitor project, cell-based, cherry-pick, single point; shares compounds with T cruzi growth-1; actives 14% (n = 5,600); cytotoxicity (signal decrease), % at 8.35 µM; NIH/3T3 viability, CellTiter-Glo ATP luminescence, 90 h;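 active means mean signal decrease across replicates above about 35% based on untreated-well scatter, with enough replicates individually passing, limit read from the data; inconclusive means no rule stated though some were filed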;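 further: 0% = median of neutral control wells and 100% = median of positive control wells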
3T3 cytotox 2 = NIH/3T3 fibroblast cytotoxicity, confirmation, cytotoxicity control, cell-based, cherry-pick, single point, set 2. shares compounds with T cruzi growth-1. actives 56% (n = 5,600). AID 651744, 2012. NIH/3T3 viability, CellTiter-Glo ATP luminescence, 90 h. inhibition, % at 24.9 µM;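 active means mean loss of cell viability signal at or above a set limit, and enough replicates individually reaching it; inconclusive means meets only the mean limit or only the replicate share; inactive means meets neither condition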;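 further: 0% = median of neutral control wells and 100% = median of positive control wells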
* marks the source's active call; other numbers are inactive results; u = inconclusive; x = no result given.

SMILES	T cruzi growth-1	Pf Dd2 inh	C diff HTS	T cruzi growth-2	T cruzi growth-3	NIH3T3 tox	3T3 cytotox 2
O=C(Nc1ccc(F)cc1)N1C[C@H]2[C@@H](c3ccccc31)[C@H](CO)N2C(=O)c1ccccc1	101.9*	-7.5	-5.4	97.8*	64.4	-2.4	-3.8
COc1ccc(NC(=O)Nc2ccc3c(c2)C(=O)N([C@H](C)CO)C[C@H](C)[C@H](CN(C)S(=O)(=O)c2ccc(OC)cc2)OCCCC[C@@H](C)O3)cc1	10.4	-71.1	4.7	x	x	x	x
CO[C@@H]1CN(C)C(=O)c2ccc(NC(=O)c3ccc(F)cc3)cc2OC[C@@H](C)N(C)C[C@H]1C	26.0	-69.4	-3.0	x	x	x	x
CN1CCN(C(=O)C[C@H]2CC[C@H]3[C@H](COc4ccc(NC(=O)C5CCC5)cc4C(=O)N3C)O2)CC1	x	21.6	2.2	x	x	x	x
CS(=O)(=O)Nc1ccc2c(c1)[C@H]1C[C@@H](CC(=O)NCc3ccncc3)O[C@@H](CO)[C@H]1O2	107.5*	18.9	0.5	-1.8	-12.3	-2.6	-3.7
O=C(Nc1cc(F)ccc1F)N1CCCCN2[C@H](CO)[C@H](c3ccc(-c4cncnc4)cc3)[C@H]2C1	112.1*	9.1	-7.1	107.2*	25.3	-3.4	-16.0
CC(C)NC(=O)Nc1ccc2c(c1)CC(=O)N([C@@H](C)CO)C[C@H](C)[C@H](CN(C)S(=O)(=O)c1ccc(Cl)cc1)O2	49.6	2.7	3.9	x	x	x	x
Cc1noc(C)c1S(=O)(=O)Nc1ccc2c(c1)C(=O)N([C@H](C)CO)C[C@@H](C)[C@H](CN(C)C(=O)c1ccncc1)OCCCC[C@@H](C)O2	38.6	4.6	6.9	x	x	x	x
Cc1ccc(S(=O)(=O)Nc2ccc3c(c2)C(=O)N([C@@H](C)CO)C[C@H](C)[C@@H](CN(C)CC2CC2)OCCCC[C@H](C)O3)cc1	30.3	-76.3	2.0	x	x	x	x
C[C@@H]1CN([C@@H](C)CO)C(=O)c2cc(NC(=O)Nc3cccc4ccccc34)ccc2O[C@@H](C)CCCCO[C@H]1CN(C)Cc1ccc(Cl)c(Cl)c1	121.6*	-34.9	-18.2	106.9*	106.0*	23.7	8.4
C[C@@H]1CN([C@@H](C)CO)S(=O)(=O)c2ccc(/C=C/c3ccccc3)cc2O[C@H]1CN(C)C(=O)c1ccccc1	126.6*	-78.0	5.0	110.0*	73.6	55.4*	85.0*
C[C@H]1CCCCO[C@@H](CN(C)C(=O)Nc2ccc3c(c2)OCO3)[C@@H](C)CN([C@@H](C)CO)C(=O)c2cc(NC(=O)Nc3ccc(C(F)(F)F)cc3)ccc2O1	82.4	-59.2	6.5	x	x	x	x
C[C@H](CO)N1C[C@H](C)[C@@H](CN(C)C(=O)c2ccncc2)OCCCC[C@H](C)Oc2ccc(NS(=O)(=O)c3cccs3)cc2C1=O	x	-3.9	x	x	x	x	x
C[C@@H]1CN([C@H](C)CO)C(=O)c2cccc(NS(=O)(=O)c3ccccc3)c2O[C@H]1CN(C)Cc1ccc(C(=O)Nc2ccccc2N)cc1	x	-77.5	-0.2	x	x	x	x
O=C(CN1CCOCC1)N1CCCCN2[C@H](CO)[C@@H](c3ccc(-c4ccccc4F)cc3)[C@H]2C1	21.7	0.2	-16.1	x	x	x	x
COc1ccccc1C(=O)Nc1ccc2c(c1)OC[C@H](C)N(C)C[C@@H](C)[C@H](OC)CN(C)C2=O	39.2	-1.9	x	x	x	x	x
CO[C@@H]1CN(C)C(=O)c2cc(NC(=O)C3CC3)ccc2OC[C@H](C)N(Cc2cncnc2)C[C@@H]1C	-37.4	21.1	3.3	x	x	x	x
COc1ccc(NC(=O)N[C@H]2CC[C@H](CCNS(=O)(=O)c3cccc(Cl)c3)O[C@H]2CO)cc1	-3.1	-12.1	6.8	x	x	x	x
CO[C@@H]1CN(C)C(=O)c2cc(NC(C)=O)ccc2OC[C@H](C)N(C(=O)Cc2ccccn2)C[C@H]1C	-3.7	21.0	x	x	x	x	x
C[C@@H]1CN([C@@H](C)CO)C(=O)c2cc(NC(=O)Cn3cnnn3)ccc2O[C@H]1CN(C)CC1CCCCC1	19.4	53.0	1.6	x	x	x	x
CC(C)CC#Cc1cnc2c(c1)C(=O)N([C@@H](C)CO)C[C@@H](C)[C@H](CN(C)Cc1cccc(F)c1)O2	103.3*	-57.8	-1.3	104.3*	82.6	27.4	107.5*
COc1ccc(NC(=O)Nc2ccc3c(c2)C(=O)N([C@@H](C)CO)C[C@H](C)[C@@H](CN(C)C(=O)Nc2ccc(F)cc2)OCCCC[C@H](C)O3)cc1	109.5*	-48.9	3.6	100.4*	62.3	5.4	-2.9
COc1ccc(CN(C)C[C@H]2Oc3ccc(NS(=O)(=O)c4ccc(F)cc4)cc3CC(=O)N([C@@H](C)CO)C[C@@H]2C)cc1	49.3	13.7	-8.2	x	x	x	x
C[C@H](O)C#Cc1ccc([C@H]2[C@H](CO)N3CCCCN(C(=O)c4ccncc4)C[C@@H]23)cc1	-23.3	-12.6	-7.8	x	x	x	x
C[C@@H]1CN([C@@H](C)CO)C(=O)c2cccc(NC(=O)CCCCCC(=O)Nc3ccccc3N)c2O[C@@H]1CN(C)S(=O)(=O)c1ccc(Cl)cc1	97.6*	-92.8*	-8.3	103.2*	82.0	-13.2	11.0
SMILES	T cruzi growth-1	Pf Dd2 inh	C diff HTS	T cruzi growth-2	T cruzi growth-3	NIH3T3 tox	3T3 cytotox 2
C[C@@H]1CCCCO[C@@H](CN(C)C(=O)NC2CCCCC2)[C@H](C)CN([C@H](C)CO)C(=O)c2cc(NC(=O)Nc3ccc4c(c3)OCO4)ccc2O1	104.7*	-16.4	-0.3	104.7*	74.3	-0.8	-33.0
C[C@H](CO)N1C[C@H](C)[C@H](CN(C)C(=O)Nc2ccc(C(F)(F)F)cc2)Oc2c(cccc2N(C)C)C1=O	96.4*	-11.2	-0.8	91.3	17.3	2.5	11.0
COc1ccc(C#Cc2ccc3c(c2)[C@H]2[C@H](CCN2C(=O)c2ccncc2)[C@@H](CO)N3)cc1	x	-59.7	7.9	x	x	x	x
C[C@H]1CCCCO[C@H](CN(C)Cc2ccc(Cl)c(Cl)c2)[C@@H](C)CN([C@@H](C)CO)C(=O)c2cc(NS(C)(=O)=O)ccc2O1	83.8	-44.3	3.5	x	x	x	x
Cc1ccccc1S(=O)(=O)N(C)C[C@@H]1OCc2cnnn2CCCC(=O)N([C@H](C)CO)C[C@H]1C	10.8	13.5	1.3	x	x	x	x
COc1ccc(S(=O)(=O)Nc2ccc3c(c2)C(=O)N([C@@H](C)CO)C[C@@H](C)[C@@H](CN(C)S(=O)(=O)c2ccc(F)cc2)OCCCC[C@H](C)O3)cc1	44.5	-62.6	11.3	x	x	x	x
C[C@@H]1CN([C@H](C)CO)C(=O)c2cccc(NC(=O)C3CC3)c2O[C@H]1CN(C)Cc1ccc(C(F)(F)F)cc1	28.3	-66.2	-2.2	x	x	x	x
COc1ccc(-c2ccccc2[C@H]2[C@@H](CO)N(C(=O)C3CCCCC3)[C@H]2C#N)cc1	x	9.6	-4.1	x	x	x	x
